Only a selection was taken, and hits are over-represented in it overall.
LmPK inhibitor: LmPK (Leishmania mexicana) enzyme inhibition; Q27686; purified LmPK, Kinase-Glo ATP luminescence, 1 h; Potency, µM (doses to about 57.5 µM), for inactives: at the highest dose activity change, negative = inhibition, actives largely listed as inhibitors; 290,000 tested, 0.37% active; AID 1721; further: potency means the concentration at half of the fitted maximal effect; on the % scale 0 is the no-effect control and ±100 the full control effect
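ATP generated from ADP (0.1 mM) and PEP (0.5 mM) by 0.1 nM LmPK over 1 h at room temperature (pH 7.2 imidazole buffer) was detected by coupled luciferase luminescence. Values were normalized to uninhibited and no-enzyme wells.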
Cycloheximide cs: counter-screen hit for Shiga toxin inhibitors, cycloheximide; cell reporter, cycloheximide protein synthesis inhibition counterscreen; max response, %; 300,000 tested, 12% active; in the data active means max response mostly above about 13%, no sharp cut-off; inactive means mostly below about 14%; further: read at 38.3 µM for the half of the compounds with a filed dose; 0% is about no effect
TbPYK inhibitor: blocks Trypanosoma brucei pyruvate kinase; 410,000 tested, 0.12% active; AID 624173; Q57TT1; TbPYK enzyme, Kinase-Glo Plus ATP luminescence, 45 min; Potency, µM (series often up to 76.8 µM), for the others: at the top dose activity, negative = inhibition, hits mostly inhibitors; further: potency means the concentration at half of the fitted maximal effect; on the % scale 0 is the no-effect control and ±100 the full control effect; nearly all actives have a fitted effect of over 50% in size
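Quantitative HTS: titrated library compounds versus trypanosomal pyruvate kinase in TEA buffer (pH 7.2) containing KCl, MgCl2, BSA and Tween-20. Reactions were initiated with ADP, 130 uM final. Kinase-Glo Plus luminescence was read after 45 min at RT.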
Sm TGR inh: inhibitors of Schistosoma mansoni thioredoxin glutathione reductase | Q962Y6 | purified TGR, DTNB reduction, TNB absorbance 405 nm | Potency, µM (top dose mostly 114 µM), inactives show at the highest dose activity change, negative = inhibition, usual class: inhibitors | 360,000 tested, 3% active | AID 485364; further: potency means the concentration at half of the fitted maximal effect; on the % scale 0 is the no-effect control and ±100 the full control effect; nearly all actives have a fitted effect of over 60% in size
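TGR 20 nM + NADPH 100 uM (dispensed conc.), cpd preinc 15 min RT; start with NADPH (500 uM addition) then DTNB (15 mM addition). Kinetic TNB absorbance, 405 nm filter. Four-parameter Hill fit across titration.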
Shiga toxin inh: Shiga toxin inhibition | Vero cells, Shiga toxin protein synthesis inhibition reporter | inhibition, % at 38.7 µM | 290,000 tested, 9.2% active; in the data active means inhibition mostly above about 28%, no sharp cut-off; inactive means mostly below about 43%; further: 0% is about no effect
Giardia FBPA inh: inhibitors of Giardia lamblia fructose-1,6-bisphosphate aldolase. 290,000 tested, 0.71% active. Potency, µM (top dose mostly 59.6 µM), inactives show at the top dose activity, negative = inhibition, most hits filed as inhibitors. purified Giardia FBPA; further: potency means the concentration at half of the fitted maximal effect; on the % scale 0 is the no-effect control and ±100 the full control effect; nearly all actives have a fitted effect of over 55% in size
Target sequence (A8B2U2 whole entry, looked up): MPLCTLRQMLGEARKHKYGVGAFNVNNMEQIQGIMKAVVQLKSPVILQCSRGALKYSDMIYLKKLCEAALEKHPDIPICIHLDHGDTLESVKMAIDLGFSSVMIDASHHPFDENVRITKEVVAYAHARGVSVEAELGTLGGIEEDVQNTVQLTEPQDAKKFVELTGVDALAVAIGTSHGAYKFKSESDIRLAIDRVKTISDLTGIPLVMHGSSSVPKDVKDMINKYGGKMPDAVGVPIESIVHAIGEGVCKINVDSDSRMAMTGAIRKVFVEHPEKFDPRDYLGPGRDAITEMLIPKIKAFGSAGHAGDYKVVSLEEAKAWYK
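40 nM FBPA preincubated 10 min at RT with compound (up to 57.5 uM final), then substrate plus GAPDH/TPI/NAD/arsenate coupling and diaphorase/resazurin added. Fluorescence read after 20 min at RT, 525/598 nm.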
The depositor's hits bear a star; [ ] = remark or other dose. Unless noted, the call rests on the fitted dose curve; in most records, active means well fitted curve in the direction sought with a large enough effect; inconclusive means small, poorly fitted or top-dose-only effect, or another doubt; inactive means no such curve, though single readings can be large; an effect the other way counts as inactive or inconclusive.

For CCOc1ccc(CCNC(=O)Cn2ncn3c(cc4ccccc43)c2=O)cc1OCC the results were TbPYK inhibitor -6% and Sm TGR inh 0%.
Screening CCOC(=O)c1cccc(NC(=O)Nc2c(C)n(C)n(-c3ccccc3)c2=O)c1 returned TbPYK inhibitor 4% and Sm TGR inh 0%.
For COC(=O)C1=C(O)/C(=C/c2ccc(OCC(=O)Nc3ccc(OC)cc3)cc2)N=C1C the results were TbPYK inhibitor -4%.
`O=C(c1ccc(-c2ccccc2)cc1)c1ccccc1C(=O)N1CCOCC1` gave LmPK inhibitor 4%, Cycloheximide cs 14, TbPYK inhibitor -4%, Sm TGR inh -31%, Shiga toxin inh -16 and Giardia FBPA inh 7%.
For COc1cccc(NC(=O)Nc2nccc(C)n2)c1 the results were LmPK inhibitor -22%, Cycloheximide cs 38*, TbPYK inhibitor 5%, Sm TGR inh 2%, Shiga toxin inh 72* and Giardia FBPA inh 0%.
For COc1cc(C2Nc3cc(Cl)c(S(N)(=O)=O)cc3S(=O)(=O)N2)ccc1OCc1ccccc1 (stereo not given) the results were LmPK inhibitor -21%, Cycloheximide cs 55*, TbPYK inhibitor -16%, Sm TGR inh -3%, Shiga toxin inh 128* and Giardia FBPA inh -15%.
Screening O=[N+]([O-])c1cnc(Sc2ccncn2)s1 returned LmPK inhibitor 4%, Cycloheximide cs 1, TbPYK inhibitor -1%, Sm TGR inh 0.32µM*, Shiga toxin inh 17 and Giardia FBPA inh -5%.
COc1cccc(C2=NN(C(C)=O)C(c3cccs3)C2)c1 (stereo not given) was read as LmPK inhibitor 2%, Cycloheximide cs 21*, TbPYK inhibitor -9%, Sm TGR inh 2%, Shiga toxin inh 30 and Giardia FBPA inh 0%.
`C[C@@H]1CN([C@H](C)CO)C(=O)CCCn2nncc2CO[C@H]1CN(C)CC1CC1` gave TbPYK inhibitor 2%.
Screening NC1=C(Br)C(=O)c2ccccc2C1=O returned LmPK inhibitor -29%, Cycloheximide cs 31*, TbPYK inhibitor -6%, Sm TGR inh inconclusive, Shiga toxin inh 81* and Giardia FBPA inh inconclusive.
`CCOc1ccc(NC(=S)NC23CC4CC(CC(C4)C2)C3)cc1` gave LmPK inhibitor -6%, Cycloheximide cs 1, TbPYK inhibitor -10%, Sm TGR inh 64%, Shiga toxin inh 7 and Giardia FBPA inh -4%.
COC(=O)c1ccc(Cn2nc(C(F)(F)F)cc2C)cc1 was read as LmPK inhibitor 4%, Cycloheximide cs -2, TbPYK inhibitor 1%, Sm TGR inh 11% and Shiga toxin inh -7.
Cc1cccnc1NC(=O)CNC(=O)c1sc2ccccc2c1Cl was read as TbPYK inhibitor -13% and Sm TGR inh -1%.
COc1cccc(/C=C/C(=O)c2c(O)cc(C)oc2=O)c1O was read as LmPK inhibitor 4%, Cycloheximide cs 23, TbPYK inhibitor -5%, Sm TGR inh -32%, Shiga toxin inh 97 and Giardia FBPA inh -19%.
CN(C)C(=O)c1ccc(-c2cc(NCc3cccnc3)ncn2)cc1 was read as Giardia FBPA inh 1%.
Cc1ccc(NC(=O)Nc2nnc(SCC(=O)N(C(C)C)C(C)C)s2)cc1 was read as TbPYK inhibitor 0% and Sm TGR inh 3%.
`COCCCN1C(=O)c2ccc(C(=O)NCCc3ccccc3)cc2C1=O` gave LmPK inhibitor -7%, Cycloheximide cs 45*, TbPYK inhibitor -1%, Sm TGR inh -18%, Shiga toxin inh 95* and Giardia FBPA inh 1%.
`O=C(O)/C=C\C(=O)Nc1ccccc1C#Cc1ccccc1` gave LmPK inhibitor 0%, Cycloheximide cs 59*, TbPYK inhibitor -15%, Sm TGR inh 40µM*, Shiga toxin inh active and Giardia FBPA inh 2%.
Screening O=C1/C(=C/c2ccccc2F)SC(=S)N1CCC(=O)N1CCCCC1CCO (stereo not given) returned LmPK inhibitor 6%, Cycloheximide cs 31*, TbPYK inhibitor -6%, Sm TGR inh -6% and Shiga toxin inh 12.
For Cc1ccc2c(c1)COc1c3ccc(C(=O)N4CCCCC4)cc3nn1-2 the results were LmPK inhibitor -25%, Cycloheximide cs 34*, TbPYK inhibitor -12%, Sm TGR inh -8%, Shiga toxin inh 64 and Giardia FBPA inh 6%.
`CC(=O)c1sc(NC(=O)c2c(-c3ccccc3)c(-c3ccccc3)nn(C)c2=O)nc1C` gave TbPYK inhibitor 2% and Sm TGR inh -3%.
`Cc1noc(C)c1COc1cccc(C(=O)OCCOc2ccc(F)cc2)c1` gave LmPK inhibitor 1%, Cycloheximide cs 26*, TbPYK inhibitor 3%, Sm TGR inh 1%, Shiga toxin inh 52* and Giardia FBPA inh 7%.
`CN(C(=O)COC(=O)c1ccc2c(c1)OCCO2)C1CCCCC1` gave TbPYK inhibitor 1% and Sm TGR inh -1%.
For COc1ccc(N2C(=O)CC(N(C)CCc3ccc(OC)c(OC)c3)C2=O)cc1 (stereo not given) the results were LmPK inhibitor 4%, Cycloheximide cs -1, TbPYK inhibitor 4%, Sm TGR inh -1%, Shiga toxin inh -4 and Giardia FBPA inh 1%.
COc1ccc(C(=O)Nc2ccc(NC(=O)Cc3ccccc3)cn2)cc1 was read as LmPK inhibitor 8%, Cycloheximide cs 20*, TbPYK inhibitor -1%, Sm TGR inh 4%, Shiga toxin inh 31 and Giardia FBPA inh -21%.
For CC(NC(=O)Nc1ccc2c(c1)OCO2)C1CCCO1 (stereo not given) the results were LmPK inhibitor -3%, Cycloheximide cs 44*, TbPYK inhibitor 1%, Sm TGR inh -13%, Shiga toxin inh 72* and Giardia FBPA inh -8%.
For O=C(/C=C/c1ccco1)Nc1cccc2cccnc12 the results were LmPK inhibitor -2%, Cycloheximide cs 61*, TbPYK inhibitor -9%, Sm TGR inh inconclusive, Shiga toxin inh 119* and Giardia FBPA inh -22%.
For COc1ccc(NC(=O)N2CCN(C(=O)Nc3ccc(OC)cc3)CC2)cc1 the results were LmPK inhibitor 5%, Cycloheximide cs -3, TbPYK inhibitor 5%, Sm TGR inh -2%, Shiga toxin inh 0 and Giardia FBPA inh 3%.
COc1ccc(NC(=O)NCc2cccnc2)cc1 was read as LmPK inhibitor -4%, Cycloheximide cs 8, TbPYK inhibitor -24%, Sm TGR inh 0% and Shiga toxin inh -11.
Cc1ccc(N2CC(NC(=O)c3ccc(S(=O)(=O)N4CCCC4)cc3)CC2=O)cc1C (stereo not given) was read as TbPYK inhibitor 3% and Sm TGR inh 7%.
